# Reference: ChEMBL document CHEMBL3988442, “University of Dundee, Small-Polar-MMV Screening Library” (2021)
# The campaign covered roughly 85,000 compounds. About 440 (0.52%) showed an effect of 50% or more. Shown is part of a subset that was picked to be rich in strong results.
# Assay: In vitro enzyme assay to detect hydrolysis of chlorophenol red-beta-D-[…] directly proportional to the number of Toxoplasma stably expressing beta-galactosidase
# Format: functional, organism-based, Toxoplasma gondii
# Parameters: scale not given: in the data most compounds retested in dose-response had high values
SMILES,Percent Effect (10 µM),Percent Effect (50 µM)
COC(C(=O)NC1(C)CCOCC1)c1ccccc1 (configuration not stated),,-2.025%
N#Cc1c(Cl)nsc1NCc1cccnc1OC1CCCC1,78.06%,
NC(CC1CCCC1)c1ccc(Oc2ccccc2)cc1 (configuration not stated),55.94%,
Cc1ccc(NC(=O)CCCNC(=O)C2CC2)cc1,,98.6%
CCS(=O)(=O)CCNC1CCN(c2nc3ccc(Cl)cc3s2)CC1,6.923%,
CCc1nc(C2CCCN2CC(=O)Nc2nncs2)no1 (configuration not stated),2.118%,
Cc1cc(F)ccc1N1CCC(N2C[C@@H](C)[C@@](C)(O)C2)CC1,24.01%,
C=C(C)C(C)(C)C(=O)N[C@@H]1COCC[C@H]1O,,16.24%
Cc1nc(C)c(CNC(=O)c2ccnnc2)s1,,-0.5239%
CCC(CO)Nc1ncc(C(F)(F)F)cc1Cl (configuration not stated),,-11.03%
Cc1cc(NC(=O)COc2ccc3c(c2)OCO3)no1,,15.18%
COCC1CN(C(=O)Cc2cccs2)Cc2nnn(C)c21 (configuration not stated),4.219%,
CNc1nc(C(=O)N[C@@H]2CC[C@@H](N)C2)cs1,,18.65%
Cc1nn(C)c2c(=O)n(Cc3ccc(F)cc3)nnc12,62.42%,
NC(=O)c1cncc(-c2ccc(F)cc2Cl)c1,,3.051%
CC1(CCNC(=O)c2ccon2)OCCO1,,9.96%
CS(=O)(=O)c1ccc(-c2cc(O)cc(CCC3CCCCN3)c2)cc1 (configuration not stated),50.66%,
Cc1cc(CN2CCC3(CC2)COC(COc2ccccn2)C3)no1 (configuration not stated),96.36%,
CCC(=O)NC1CCCN(Cc2ccc(NC(C)=O)cc2)C1 (configuration not stated),8.052%,
O=C(CCCc1cn[nH]c1)N1CCS(=O)(=O)CC1,,-1.399%
COc1ccc(F)c(-c2cc(NCCO)nc(N)n2)c1,0.663%,
Cc1ccc(C(=O)N2CCN(c3nccn3C)CC2)o1,,58.26%
CCOC1CCCN(C(=O)c2ccc(C)[nH]c2=O)C1 (configuration not stated),,1.701%
COCC1CCN(C(=O)CCC2CCNCC2)CC1,,-0.227%
CC1(C)CC(=O)CN1C(=O)c1cc(Cl)c2c(c1)OCO2,,7.211%

SMILES,Percent Effect (10 µM),Percent Effect (50 µM)
Nc1ccn(-c2ccc(C(F)(F)F)cn2)n1,,9.315%
CCCC(=O)N(C)Cc1cccc(OC(C)C)c1,0.05359%,
NC(=O)C1CN(c2ccc3cccc(Br)c3n2)CCO1 (configuration not stated),,-8.237%
COCCn1cncc1CO,,5.728%
N[C@H]1CC[C@@H](n2cc(Br)cn2)CC1,,5.491%
CCn1nc(C)c2ncnc(N3CCCC(C)C3)c21 (configuration not stated),16.85%,
CC(=O)c1cccc(OCC(=O)NC2CCCC2)c1,,-4.665%
Nc1cc(-c2c[nH]nc2C2CCCCN2C(=O)C2CCCC2)ccn1 (configuration not stated),-17.94%,
C=C(C)CNC(C(=O)N1CCOCC1)C(C)C (configuration not stated),,-2.491%
Cc1[nH]/c(=N\C(=O)c2csc(NC3CCCC3)n2)sc1C,89.34%,
O=C(c1ccc(-c2ccc(O)nc2)s1)N1CCCCCC1,59.06%,
Cc1nnc(NCc2cccc(OCC3CCCO3)c2)c(C#N)c1C (configuration not stated),91.1%,
OC1(Cc2ccccn2)CCNCC1,,-0.4203%
CCOc1ccc(CN2C(=O)CC(C)(C)C2=O)nc1,15.64%,
CCCc1nc(N2CCCCCC2)c2c(n1)c(C)nn2CC,14.57%,
NCCC(=O)N1CCCC1Cc1cccc(F)c1 (configuration not stated),,-2.968%
CCCc1nc2c(c(C)c(C)n2Cc2ccncc2)c(N)c1CC,-0.599%,
Cc1cc(NC(=O)C(C)C)n(-c2nc(C)c(C)c(=O)[nH]2)n1,91.77%,
O[C@@H]1CN(c2nc3ccccc3o2)CC[C@H]1c1ccc2c(c1)OCO2,30.32%,
O=C(NC1CCCc2[nH]c(=O)ccc21)c1cc(Br)c[nH]1 (configuration not stated),,33.46%
c1ccc(N2CCCC2)nc1,,-4.186%
Cc1cc(C)nc(NC(=O)C(C)C)n1,,3.231%
Cn1cc(S(N)(=O)=O)c(C(F)(F)F)n1,,17.97%
CCn1cc(N2Cc3nc(N)ncc3C2=O)cn1,10.4%,
Cc1cc(C(=O)N2CCN(c3nc4c(C)cccc4s3)CC2)no1,11.62%,

SMILES,Percent Effect (10 µM),Percent Effect (50 µM)
Cn1cc(CC(=O)Nc2ccc(I)cn2)cn1,,-1.266%
Cc1nccn1CCNc1cc(C2CC(O)C2)ncn1 (configuration not stated),,47.03%
Cn1ncc(C(=O)N2CCN(C(=O)c3ccco3)CC2)c1Cl,75.62%,
COc1ccccc1Nc1nc2c(C)nn(C)c2c(=O)n1C,9.981%,
CCc1noc(CC)c1CNC(=O)Nc1cccc(C(=O)N(C)C)c1,-1.441%,
Cc1cnn(-c2cncc(C(N)=O)c2)c1,0.2718%,
Cn1cccc1CNCC1CCCn2cc(C(C)(C)C)nc21 (configuration not stated),2.504%,
CCn1cc(CN(C)S(=O)(=O)c2ccc(C)c(C)c2)cn1,6.128%,
CN1CCN(Cc2nccn2C)[C@H]2CS(=O)(=O)C[C@H]21,,0.771%
CC(O)c1cccc(Nc2nc(NCCO)c3ccccc3n2)c1 (configuration not stated),12.45%,
CCN(C1CC1)S(=O)(=O)c1ccc(OC)c(C(N)=O)c1,,-4.702%
CC(Nc1cccc2c1OCCO2)C(=O)Nc1ccc(Cl)cc1 (configuration not stated),6.519%,
O=C(c1cc(-c2cccs2)cs1)N1CCSCC1,-31.67%,
Cc1ccc(CN2Cc3nnn(C)c3C(COCC(=O)N(C)C)C2)s1.O=C(O)C(F)(F)F (configuration not stated),-13.89%,
COc1cc(Br)c(CN)cc1OC,,44.43%
O=C(NCc1cccc(Cl)c1)c1cnns1,,-15.41%
CC(=O)NCCCNCc1ccc(Cl)c2cccnc12,-6.901%,
C1CC(C2CNC2)CO1 (configuration not stated),,5.994%
CCc1ccc(CN(CCCn2ccnc2)Cc2ccc(C)s2)o1.O=C(O)CC(O)(CC(=O)O)C(=O)O,5.317%,
COc1ccc(F)c(F)c1C(=O)N1CCC(CN)C1 (configuration not stated),,-13.62%
CSCC(CCO)NC(=O)c1cccc(F)c1Cl (configuration not stated),-17.37%,
CCC(=O)N(c1ccc(Cl)cc1)C1C=CS(=O)(=O)C1 (configuration not stated),,-0.8656%
O=S(=O)(NCC1(O)CCOc2ccccc21)c1ccc(Br)s1 (configuration not stated),53.2%,
CCC(C#N)NC(=O)c1ccc(Oc2cccnc2)cc1 (configuration not stated),-3.821%,
CC(C)n1ccc(CN2C(=O)CC(C)(C)C2=O)n1,,66.84%

SMILES,Percent Effect (10 µM),Percent Effect (50 µM)
COCCNC(=O)Nc1cc(Cl)ccc1OC,,51.47%
CC(C)c1nnsc1CNC(=O)CCc1csc(N)n1,,-4.031%
CCOCCCNC(=O)c1cn(CC)nc1C,0.2391%,
CCCc1cc(C(=O)NCCC2=CCCCC2)[nH]n1,32.61%,
CCN(CCCOC)CC(=O)Nc1cccc(OC)c1,,-2.356%
NC(=O)CN(CCCO)Cc1ccccc1,,-1.308%
COc1ccc(C(=O)NCCCOC(C)c2ccccc2)c(OC)c1 (configuration not stated),61.13%,
CCn1nc(C)c(NC(=O)c2nnn(Cc3ccccc3)c2OC)c1C,55.69%,
CCOc1c(OC)cc(CN)cc1OC,,-2.331%
CC(C)S(=O)(=O)N(C)C(=O)c1cc(Br)c2c(c1)OCO2,,10.61%
CCS(=O)(=O)Nc1ccc(C(=O)NC2CC2)cc1,,-14.67%
CCS(=O)(=O)N(C)CC(=O)Nc1cc(C)on1,,-10.63%
Cc1csc(S(=O)(=O)NCCCOCC2CCCO2)n1 (configuration not stated),,-3.897%
CCn1nc(C)c(NC(=O)c2cc(NC(=O)C3CC3)n(C)n2)c1C,0.1763%,
OCC1(Cc2ccccc2F)CCCNC1 (configuration not stated),,2.008%
CN(Cc1noc(C2CC2)n1)C1CCN(Cc2ccccc2C#N)C1 (configuration not stated),2.644%,
CC(C)N(C)S(=O)(=O)NCCCN(C)c1ccccc1,,0.05674%
Fc1ccc(NCC2CCC3(CC2)OCCO3)nc1,,8.487%
CN(Cc1cnn(C)c1)C(=O)CN1CCCC(Cn2cncn2)C1 (configuration not stated),96.23%,
CC(=O)Nc1ncc(S(=O)(=O)Nc2ccc3c(c2)OCCO3)s1,68.62%,
Cc1ccc(CN2Cc3nnn(C)c3C(COCC3CC3)C2)s1.O=C(O)C(F)(F)F (configuration not stated),-9.58%,
COCCn1cncc1CN1CCCC(C)(c2ccccc2)C1 (configuration not stated),0.6483%,
CC(C)N1CCCN(c2nc(-c3cccnc3)nc3c2cnn3C)CC1,55.95%,
COc1ccc(CN)c(F)c1,,0.131%
Cc1nn(C)c2c(=O)n(C(C)C)c(NCC3CCCO3)nc12 (configuration not stated),6.206%,

SMILES,Percent Effect (10 µM),Percent Effect (50 µM)
O[C@@H]1CN(c2cnc3ccccc3n2)CC[C@H]1c1ccc2c(c1)OCO2,20.57%,
Cc1cc(C)n(CC(=O)N2CC(C)OCC2(C)C)n1 (configuration not stated),,5.036%
CC1C(=O)NCCN1C(=O)c1cc(-c2ccco2)on1 (configuration not stated),,0.5841%
CN1CCN(C)C2(CCN(C(=O)C(C)(C)O)CC2)C1,,7.866%
CN(C)S(=O)(=O)c1ccc(-c2nc(C#N)c(NC(C)(C)C)o2)o1.Cl,91.6%,
c1cc(-c2nnc3sc(CCN4CCCC4)nn23)ccn1,-1.928%,
CN(C)C(=O)CN(C)c1ncc(C(F)(F)F)cc1Cl,,0.3926%
COc1cccc2ccc(CN3CC[C@@H](O)C3)nc12,,11.26%
CCN(CC)CCNC(=O)c1ccc(-n2ccc3ccccc32)s1,63.07%,
CC(c1ccccc1)n1c(SCC(=O)O)nnc1-c1ccccc1Cl (configuration not stated),-2.501%,
Cc1cc(NC(=O)C(C)N(C)Cc2cc(C)on2)on1 (configuration not stated),,5.589%
CCc1cccc(C)c1NC(=O)CN1CCNC(=O)C1,,-0.5853%
NCC1CCCN(c2ncccn2)C1 (configuration not stated),,3.495%
NC(=O)C(Cc1ccccc1)NS(=O)(=O)Cc1ccccc1Cl (configuration not stated),50.03%,
N#Cc1c(Cl)nsc1NCc1cccnc1OCC(F)(F)F,25.91%,
CCc1cnc(CNC(=O)NCc2cnn(C)c2)s1,,-4.497%
CCn1c(NCC2CCCO2)nc2c(C)nn(C)c2c1=O (configuration not stated),22.67%,
Cn1nccc1C(=O)NC1CCc2ccccc2OC1 (configuration not stated),,1.645%
CC(C)C(NC(=O)Cn1cnnn1)c1cccs1 (configuration not stated),,19.15%
Cc1ccc([C@]2(O)CC[C@H]3CN(Cc4cccc(F)c4F)C[C@H]32)nc1.O=C(O)CC(O)(CC(=O)O)C(=O)O,-4.995%,
c1csc(-c2noc(C3CCCOC3)n2)c1 (configuration not stated),-3.059%,
CCc1nc(Nc2ccc(C(=O)NC)cc2)c2c(n1)c(C)nn2CC,64.18%,
